Data on 27 molecules can be found in PubChem BioAssay (NCATS).

Test [1] addresses Cellular tumor antigen p53 (Homo sapiens) (UniProt P04637). Kind of test: Primary qHTS for small molecule compounds that upregulate eGFP-tagged delta133p53alpha (in N-terminal) cells. (AID 2060322).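 Further: cells pre-induced with doxycycline then dosed without doxycycline; series mostly up to about 56 µM; 0% = DMSO vehicle and 100% = reference activator; nearly all actives have a fitted effect of over 75% in size.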 As to conditions: NCI-H358 eGFP-delta133p53alpha fluorescence, 24 h; activation: hits give high values. Put shortly: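 NCI-H358 cells pre-induced 24 h with 10 ng/ml doxycycline for eGFP-delta133p53alpha, plated dox-free and exposed 24 h at 37C to titrated compounds. Fixed, Hoechst-stained; gated GFP peak intensity by laser scanning cytometry, normalized to DMSO (0%) and 57.5 uM 5-azacytidine (100%).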

Test [2] has the same target. Kind of test: Primary qHTS for small molecule compounds that upregulate eGFP-tagged delta133p53alpha (in C-terminal) cells. (AID 2060324). Further: potency means the concentration at half of the fitted maximal effect. Put shortly: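 Concentration-response screen: compounds titrated onto pre-induced NCI-H358 D133p53a-eGFP cells, incubated one day, fixed with 3.5% PFA. Per-cell GFP peak intensity was gated, then normalized against intraplate controls.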

The target in test [3] is Retinaldehyde dehydrogenase 3 (Homo sapiens) (UniProt P47895). As to the kind of experiment: qHTS for Inhibitors of the Aldehyde Dehydrogenase Family (ALDH1A3) Validation screen (AID 2061312). Further: on the % scale 0 is the no-effect control and ±100 the full control effect; nearly all actives have a fitted effect of over 45% in size. A general note: Quantitative high-throughput screening tests each substance at several concentrations.
Test [4] concerns the target Aldehyde dehydrogenase, mitochondrial (Homo sapiens) (UniProt P05091). As to the kind of experiment: qHTS for Inhibitors of the Aldehyde Dehydrogenase Family (ALDH2) Validation screens (AID 2061302; active means well fitted inhibition curve with a large enough effect; title and protocol of this record describe different tests;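 further: plate controls were DMSO vehicle for no effect and maximal DPI positive control response for full effect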).
Test [5] is described as follows: BET inhibitor-based combinations targeting novel dependencies in MECOM-rearranged (r) AML: SET-2 cell line (AID 2202231). Further: nearly all actives have a fitted effect of over 35% in size. Further: potency means the concentration at half of the fitted maximal effect.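 On viability: plate controls were DMSO treated cells for no effect and wells without cells for full effect.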 As to conditions: SET-2 AML cells viability, CellTiter-Glo luminescence, 48 h; viability: hits give low values, concentration not given here. In a few lines: (§1)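 AML cell lines seeded at 500 cells/well, treated with 11-point dose curves for 48 h. Viability by CellTiter-Glo luminescence, normalised to DMSO and empty wells; activity expressed as AUC and per-cell-line Z-transformed AUC.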

Test [6] is described as follows: BET inhibitor-based combinations targeting novel dependencies in MECOM-rearranged (r) AML: OCI-AML3 cell line (AID 2202232). Further: nearly all actives have a fitted effect of over 35% in size. Further: potency means the concentration at half of the fitted maximal effect. As to conditions: Potency: OCI-AML3 viability. Put shortly: as §1
The nature of test [7]: BET inhibitor-based combinations targeting novel dependencies in MECOM-rearranged (r) AML: MV-4-11 cell line (AID 2202233). Further: nearly all actives have a fitted effect of over 45% in size. Further: potency means the concentration at half of the fitted maximal effect. In a few lines: (§2)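 Cells at 500/well were exposed for 48 hr to MIPE v5.0 drugs as 11-point dose curves. Viability was read by CellTiter-Glo luminescence and normalized to DMSO and empty-well controls. Activity was expressed as AUC and per-cell-line Z-AUC.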

Test [8] is described as follows: BET inhibitor-based combinations targeting novel dependencies in MECOM-rearranged (r) AML: HNT-34 cell line (AID 2202234).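 Further: plate controls were vehicle wells for no effect and cell-free wells for full effect; nearly all actives have a fitted effect of over 35% in size.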 Put shortly:
as §2

Test [9] in a line: BET inhibitor-based combinations targeting novel dependencies in MECOM-rearranged (r) AML: UCSD-AML1 cell line (AID 2202235). Further: nearly all actives have a fitted effect of over 40% in size. Further: potency means the concentration at half of the fitted maximal effect. In a few lines: as §2
A short description of test [10]: BET inhibitor-based combinations targeting novel dependencies in MECOM-rearranged (r) AML: AML-194 cell line (AID 2202237;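 further: plate controls were vehicle wells for no effect and wells without cells for full effect; nearly all actives have a fitted effect of over 40% in size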). Put shortly: as §1
Test [11] deals with Aldehyde dehydrogenase, mitochondrial (Homo sapiens) (UniProt P05091). Kind of test: qHTS for Inhibitors of the Aldehyde Dehydrogenase Family (ALDH2) Confirmatory screens (AID 2061303; active means well fitted inhibition curve with a large enough effect; title and protocol of this record describe different tests; further: on the % scale 0 is the no-effect control and ±100 the full control effect; nearly all actives have a fitted effect of over 45% in size).
The target is the same in test [12]. As to the kind of experiment: qHTS for Inhibitors of the Aldehyde Dehydrogenase Family (ALDH2) Primary screen (AID 2061308).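 Further: plate controls were vehicle for no effect and reference inhibitor for full effect; nearly all actives have a fitted effect of over 55% in size.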
For test [13], the target named is Retinaldehyde dehydrogenase 3 (Homo sapiens) (UniProt P47895). As to the kind of experiment: qHTS for Inhibitors of the Aldehyde Dehydrogenase Family (ALDH1A3) Confirmatory screens (AID 2061311). Further: nearly all actives have a fitted effect of over 60% in size. Further: potency means the concentration at half of the fitted maximal effect.
The target of test [14] is Retinal dehydrogenase 2 (Homo sapiens) (UniProt O94788). Kind of test: qHTS for Inhibitors of the Aldehyde Dehydrogenase Family (ALDH1A2) Confirmation screens (AID 2061314). Further: potency means the concentration at half of the fitted maximal effect; nearly all actives have a fitted effect of over 65% in size.
Test [15] deals with Retinaldehyde dehydrogenase 3 (Homo sapiens) (UniProt P47895). Kind of test: qHTS for Inhibitors of the Aldehyde Dehydrogenase Family (ALDH1A3) Primary screen (AID 2061315).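 Further: plate controls were DMSO vehicle for no effect and reference inhibitor for full effect.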
Test [16] has as its target Aldehyde dehydrogenase 1A1 (Homo sapiens) (UniProt P00352). As to the kind of experiment: qHTS for Inhibitors of the Aldehyde Dehydrogenase Family (ALDH1A1) Confirmatory screens (AID 2061316). Further: nearly all actives have a fitted effect of over 65% in size.
Test [17] is described as follows: qHTS for Inhibitors of the Aldehyde Dehydrogenase Family (ALDH1A2, ALDH1A3, ALDH2, ALDH3A1) (AID 2061307). Further: nearly all actives have a fitted effect of over 50% in size. On Potency: test system not described further here; potency means the concentration at half of the fitted maximal effect.
Test [18] can be described thus: BET inhibitor-based combinations targeting novel dependencies in MECOM-rearranged (r) AML: AML-191 cell line (AID 2202236; further: nearly all actives have a fitted effect of over 35% in size; further: potency means the concentration at half of the fitted maximal effect). Put shortly: as §1

Values joined by “and” are separate entries in the source; they are usually repeats but may differ in a detail not shown here. Equal values may be shown once. Inconclusive results are not listed. Values without a mark were called inactive. Active and inactive are the calls of the source. Unless noted, the call rests on the fitted dose curve; in most records, active means well fitted curve in the direction sought with a large enough effect; inconclusive means small, poorly fitted or top-dose-only effect, or another doubt; inactive means no such curve, though single readings can be large; an effect the other way counts as inactive or inconclusive.

Chain of Cellular tumor antigen p53 (Homo sapiens) (P04637 whole entry, looked up): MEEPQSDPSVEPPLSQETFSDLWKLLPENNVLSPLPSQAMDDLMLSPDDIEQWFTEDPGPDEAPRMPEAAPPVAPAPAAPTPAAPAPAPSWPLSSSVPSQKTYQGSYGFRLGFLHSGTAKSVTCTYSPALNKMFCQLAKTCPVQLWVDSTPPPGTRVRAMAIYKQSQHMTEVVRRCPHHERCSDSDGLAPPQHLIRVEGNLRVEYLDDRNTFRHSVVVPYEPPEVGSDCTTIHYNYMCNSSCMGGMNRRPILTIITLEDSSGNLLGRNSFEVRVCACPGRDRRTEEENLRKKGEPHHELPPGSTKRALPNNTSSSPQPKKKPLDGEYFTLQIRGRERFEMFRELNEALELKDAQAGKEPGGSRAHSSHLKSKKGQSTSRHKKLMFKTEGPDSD

Turning to `c1ccc(C(NCc2cccnc2)(c2ccccc2)c2ccccc2)cc1`, the activation in [1] was -2.89%. Further, the Potency entry in [2] and in test [3] was “inactive” each time.
With `N#CC(=C(\N)Sc1ccccc1N)/C(C#N)=C(/N)Sc1ccccc1N`, in [1], the activation is -29.9%. In [4], the Potency entry is “inactive”.
On to `NNCCc1ccccc1`, for which the activation in [1] is 11.9% and 3.32% and -5.28%. Moreover, the Potency result in [2], in test [7], in test [8], in test [9] and in test [10] was “inactive” in each case. Moreover, in [5], the viability (commonly a read-out of living cells in per cent, often relative to untreated cells) was 108%. In addition, the Potency in test [6] was 7.42 µM (active).
Regarding `CCCCS(=N)(=O)CC[C@H](N)C(=O)O` (some centres undefined), the activation in [1] was -3.27%. Moreover, the Potency entry in test [2] and in test [3] was “inactive” throughout.
On to `O=C1c2ccccc2C(=O)c2c(NCCc3ccc(O)cc3)ccc(NCCc3ccc(O)cc3)c21`, for which the activation in [1] was -13.7%. The Potency result in test [4] was “inactive”.
With `CN(C)c1cc2c(Nc3ccc4c(cnn4Cc4ccccc4)c3)ncnc2cn1`, the activation in [1] is -35.7%. In addition, the Potency entry in test [4], in [11], in test [12], in [3], in test [15] and in [16] was “inactive” each time. In addition, the Potency in [13] was 10 µM (active); in test [14] it was 283 nM (active).
`CC(C)(C)c1cc(/C=C(\C#N)C(N)=S)cc(C(C)(C)C)c1O`: the activation in test [1] is 0.225%. Further, the Potency result in test [4] was “inactive”.
Consider `CCCCCCCCCCCCCCCCCC(=O)OC(CC(=O)O)C[N+](C)(C)C` (centres undefined), for which the activation in test [1] was -37.9%. Moreover, in [4], the Potency result is “inactive”.
Turning to `O=C1Cc2c([nH]c3ccc(Br)cc23)-c2ccccc2N1`, in test [1], the activation was -51%. Moreover, in test [4], the Potency entry was “inactive”.
`O=C1NC(=O)/C(=C/c2ccc(-c3ccc(F)cc3O)o2)S1`: in [1], the activation is -29.7%. The Potency entry in test [4] was “inactive”.
Regarding `C[C@](N)(Cc1ccc(O)c(O)c1)C(=O)O`, the activation in [1] was 3.95% and 1.83% and 6.56%. Further, the Potency result in test [2], in test [6], in [8], in [9] and in [10] was “inactive” throughout.
Regarding `COc1ccc(NC(=O)/C=C/c2ccc(Cl)cc2)cc1`, the activation in test [1] was -18.7%. Moreover, the Potency entry in test [2] and in test [3] was “inactive” throughout.
For `OCC1O[C@H]([S-])[C@H](O)[C@@H](O)[C@@H]1O.[Au+]` (some centres undefined), in test [1], the activation was 21.8%. Also, the Potency result in test [4], in test [11] and in [16] was “inactive” in each case. For the same molecule, the Potency in [17] was 2.83 µM (active).
Take `Cc1[nH]c(=O)c(C#N)cc1-c1ccc2nccn2c1`: the activation in test [1] is -19.2% and 47.5% and 13.7%. The Potency in [2] is 30.1 µM (active). For the same molecule, the Potency result in test [6], in [7], in [8], in test [9], in test [18] and in test [10] was “inactive” each time.
`CC1=C(/C=C/C(C)=C/C=C/C(C)=C/C(=O)O)C(C)(C)CCC1`: the activation in [1] was 11.9% and -12.6%. The Potency result in test [2], in test [9] and in test [10] was “inactive” each time. The viability in [5] was 106%. The Potency in test [7] is 0.59 µM (active).
`CCNC(=O)[C@H]1O[C@@H](n2cnc3c(N)nc(NCCc4ccc(CCC(=O)O)cc4)nc32)[C@H](O)C1O` (some centres undefined): the activation in [1] was -0.799%. Besides, in [4], the Potency result is “inactive”.
Regarding `CCCn1c(=O)c2[nH]c(-c3ccc(S(=O)(=O)O)cc3)nc2n(CCC)c1=O`, in test [1], the activation was -6.22%. In test [4], the Potency entry was “inactive”.
On to `c1ccc(CN2CCC3(CCCc4ccccc43)CC2)cc1`, for which, in test [1], the activation is -56.7%. For the same molecule, the Potency result in [4] is “inactive”.
Take `O=C1NC(=O)/C(=C/c2ccc3nccnc3c2)S1`: the activation in [1] was 18.2%. The Potency entry in test [2], in test [7], in test [8], in test [9], in [18] and in [10] was “inactive” each time. For the same molecule, in [5], the viability was 113%.
With `CCN(CC)C(C)CN1c2ccccc2Sc2ccccc21` (centres undefined), the activation in test [1] is -8.47% and -0.322%. Moreover, the Potency result in [2] and in test [3] was “inactive” in each case.
With `CN1CCC2(CCN3CCc4c(oc5ccccc45)C3C2)N(C)C1=O` (centres undefined), the activation in test [1] was -14.7%. For the same molecule, the Potency entry in test [4], in test [11], in test [17], in [13] and in test [16] was “inactive” each time.
As for `Cc1cc2c(cc1Cl)N(C(=O)Nc1ccc(Oc3cccnc3C)nc1)CC2`, the activation in test [1] was -71.3%. For the same molecule, the Potency result in test [4] is “inactive”.
In the case of `CN1CCN(C2=Nc3ccccc3Oc3ccc(Cl)cc32)CC1`, the activation in [1] is -10% and -16.8%. The Potency result in test [2] and in test [3] was “inactive” each time.
For `CC1=C(/C=C/C(C)=C/C=C/C(C)=C\C(=O)O)C(C)(C)CCC1`, the activation in test [1] is -30.1%. Moreover, the Potency entry in test [2], in [9] and in test [10] was “inactive” each time. In addition, in test [5], the viability is 102%. For the same molecule, the Potency was 0.742 µM (active) in test [6] and 5.25 µM (active) in test [18].
With `OCc1ccc(-c2nn(Cc3ccccc3)c3ccccc23)o1`, the activation in test [1] was -12.3% and 3.48%. Moreover, the Potency result in test [2] is “inactive”. In addition, the Potency in test [5] is 16.6 µM (active); in test [6], 23.5 µM (active); in test [7], 5.9 µM (active); in test [9] it was 20.9 µM (active).
On to `N#C/C(=C\c1ccc(-c2cc(Cl)ccc2Cl)o1)C(=O)Nc1cccc2ncccc12`, for which, in [1], the activation was -37.8%. The Potency result in test [4] is “inactive”.
On to `S=c1[nH]c(-c2ccccc2)cn1-c1ccccc1`, for which, in test [1], the activation was -21.8%. The Potency result in test [2] and in test [3] was “inactive” in each case.
